# Source: PubChem (National Center for Advancing Translational Sciences (NCATS))
# The list is not random: actives were taken first. Their share in the collection is about 9.4%.
# FLuc counter – qHTS profiling assay for firefly luciferase inhibitor/activator using purifed enzyme and Km concentrations of substrates (counterscreen for miR-21 project). hit rate 6.9% among 360,000. Luciferin 4-monooxygenase (Photinus pyralis), P08659. purified FLuc, Km substrates, luminescence inhibition. Potency, µM (titrated, usually from 57.5 µM), without a hit: at the highest dose activity change, negative = inhibition, actives largely listed as inhibitors;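 also: plate controls were vehicle for no effect and reference inhibitor for full effect; nearly all actives have a fitted effect of over 55% in size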
# Target sequence (P08659 whole entry, looked up): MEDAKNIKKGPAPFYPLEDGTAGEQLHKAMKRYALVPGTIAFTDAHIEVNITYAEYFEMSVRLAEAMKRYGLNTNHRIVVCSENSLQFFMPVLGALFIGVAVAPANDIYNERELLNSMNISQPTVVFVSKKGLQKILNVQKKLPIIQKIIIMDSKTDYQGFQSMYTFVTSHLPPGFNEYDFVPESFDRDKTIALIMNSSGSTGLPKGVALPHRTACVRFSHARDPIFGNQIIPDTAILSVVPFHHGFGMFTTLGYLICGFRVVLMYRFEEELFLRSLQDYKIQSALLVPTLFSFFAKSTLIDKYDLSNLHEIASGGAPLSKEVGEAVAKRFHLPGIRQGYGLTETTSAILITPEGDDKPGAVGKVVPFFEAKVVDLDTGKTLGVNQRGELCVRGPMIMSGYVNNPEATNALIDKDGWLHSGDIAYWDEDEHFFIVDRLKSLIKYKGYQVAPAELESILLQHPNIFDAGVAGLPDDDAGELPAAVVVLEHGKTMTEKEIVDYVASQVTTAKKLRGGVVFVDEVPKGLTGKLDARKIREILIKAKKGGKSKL
#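 Purified P. pyralis luciferase, 10 nM final, with Km-level 10 uM D-luciferin and 10 uM ATP in 50 mM Tris acetate pH 7.5, 10 mM Mg acetate, 0.01% Tween-20, 0.05% BSA; 6-point qHTS titration about 60 µM downward; luminescence read.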
# NPC1 prom act – qHTS Assay for NPC1 Promoter Activators. Huh7 NPC1 promoter luciferase reporter, 24 h. Potency, µM (series often up to 9.22 µM), for the others: at the top dose activation, most hits filed as activators. hit rate 2.4% among 320,000. AID 485313, 2010; also: % of control where 0% means no effect; nearly all actives have a fitted effect of over 60% in size
#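 In 1536-well qHTS, Huh7 cells harboring an NPC1 promoter–luciferase construct received compound for 24 h; activation was quantified by luminescence following luciferase reagent addition.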
# ELG1 genotox – qHTS screen for small molecules that induce genotoxicity in human embryonic kidney (HEK293T) cells expressing luciferase-tagged ELG1; HEK293T ELG1-luciferase reporter, luminescence, 16 h; Potency, µM (doses to about 46 µM), for the others: at the top dose activity change, positive = activation, usual class: activators; hit rate 1.3% among 330,000; AID 504466, 2011; also: % of control where 0% means no effect; nearly all actives have a fitted effect of over 60% in size
#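 Cells (2,000/well) expressing the ELG1-luciferase fusion are dosed by pin tool and kept 16 hr at 37 °C, 5% CO2. Signal comes from ONE-Glo luciferase reagent after 30 min at room temperature.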
# SMN2 splice enh – qHTS Assay for Enhancers of SMN2 Splice Variant Expression; HEK293 SMN2-luciferase splicing reporter, luminescence, 30-36 h; Potency, µM (highest dose often 46.1 µM), inactives show top-dose activity change, positive = activation, hits mostly activators; hit rate 2.8% among 210,000; also: % of control where 0% means no effect; nearly all actives have a fitted effect of over 55% in size
#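 HEK293 cells carry an SMN2 minigene-luciferase reporter in which exon 7 inclusion puts luciferase in frame. Cells were seeded at 2000 cells/well, attached for 10-12 hours, then exposed to compounds for 30-36 hours at 37C before ONE-Glo luminescence.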
# Rab9 promoter act – qHTS Assay for Rab9 Promoter Activators. Huh7 Rab9 promoter-luciferase reporter, luminescence, 24 h. Potency, µM (doses to about 9.22 µM), for inactives: top-dose activation, negative = inhibition, most hits filed as activators. hit rate 2.8% among 320,000; also: % of control where 0% means no effect; nearly all actives have a fitted effect of over 60% in size
#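 Cells were plated at 1500 per well in reduced-serum medium with 10% FBS and left 2 h. Compound in DMSO was then added for 24 h at 37 °C. Reporter signal was read by luminescence after 10 min with luciferase detection reagent.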
# ELG1 repair inh – qHTS screen for small molecules that inhibit ELG1-dependent DNA repair in human embryonic kidney (HEK293T) cells expressing luciferase-tagged ELG1 | AID 504467, 2011 | hit rate 2.3% among 330,000 | HEK293T ELG1-luciferase reporter, luminescence, 16 h; DNA damage induced by 5-fluorouridine | Potency, µM (doses to about 46.1 µM), for the others: at the highest dose activity change, negative = inhibition, most hits filed as inhibitors; also: % is scaled to controls: 0 for no effect and ±100 for the full control effect; nearly all actives have a fitted effect of over 55% in size
#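 Overnight (16 hr) co-exposure of 2,000 cells/well to 5-fluorouridine and compound at 37 °C preceded detection. Luciferase was quantified via ONE-Glo luminescence; loss of signal denotes inhibition.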
# * marks the source's active call; other numbers are inactive results; ? = inconclusive; nt = not tested or not shown; [ ] = another dose, or the depositor's remark. Calls follow the shape of the dose curve; as a rule, active = well fitted curve in the direction sought with a large enough effect; inconclusive = small, poorly fitted or top-dose-only effect, or another doubt; inactive = no such curve, though single readings can be large; an effect the other way counts as inactive or inconclusive. Potency is read from the fitted curve at half-maximal effect.
SMILES,FLuc counter,NPC1 prom act,ELG1 genotox,SMN2 splice enh,Rab9 promoter act,ELG1 repair inh
COc1cccc(NC(=O)c2nn(-c3ccc(C)cc3)c(=O)n(C)c2=O)c1,-2.2%,nt,nt,nt,nt,nt
CCCCN1C=CC(=C2N=c3cccc([N+](=O)[O-])c3=N2)C=C1,21.3µM*,?,?,11.2µM*,?,?
COC(=O)CNC(=O)CNC(=O)c1nn(-c2ccc(OC)c(Cl)c2)c(=O)c2ccccc12,1.1%,-7.7%,-0.6%,-10.8%,2.3%,-6.6%
CC(=O)n1cc([C@@H]2C=C(C(=O)N3CCN(Cc4ccccc4)CC3)O[C@H](OCc3ccc(CO)cc3)C2)c2ccccc21,0.5%,-4.2%,-15.0%,nt,-3.1%,9.2µM*
O=C(NC(=S)NNC(=O)c1ccco1)c1ccc(F)cc1,-11.2%,-1.5%,7.1%,nt,4.0%,-5.4%
CCOc1ccc(-c2cc(C(=O)NCCc3ccccc3)c3c(-c4ccc(C)cc4)[nH]nc3n2)cc1,-12.0%,nt,nt,nt,nt,nt
COCCNC(=S)N1CCc2cc(OC)c(OC)cc2C1COc1ccc(C(C)C)cc1 (stereo unspecified),-2.1%,-0.4%,-3.7%,14.5%,-0.9%,9.2µM*
COc1ccccc1-c1cc(C(=O)N2CCCc3ccccc32)no1,?,2.1%,9.4%,3.5%,14.3%,20.4%
O=C(Nc1nnc(SCC(=O)N2CCCCC2)s1)c1cccs1,19µM*,1.6%,2.3%,?,17.1%,?
COc1ccc(CNC(=O)CC(C)n2nc(C)cc2C)cc1 (stereo unspecified),0.2%,nt,nt,nt,nt,nt
O=S1(=O)CCN2C(=N1)Sc1c2ccc2c1CCCC2,15.1µM*,16.1%,?,8.4%,16.9%,?
CN(C)c1ccc(/C=C(\C#N)c2ccccc2)cc1,1.35µM*,28.6%,4.11µM*,nt,0.562µM*,?
COc1ccc2cc(CCNC(=O)c3ccco3)c(=O)[nH]c2c1,12µM*,1.58µM*,10.3µM*,nt,1.41µM*,?
Cc1ccc2cc(CN(CCN(C)C)C(=O)Nc3ccc(Cl)cc3)c(=O)[nH]c2c1,10.7µM*,-0.1%,-0.8%,nt,2.4%,3.7%
COc1cccc(NC(=O)c2ccncc2)c1,-4.5%,2.4%,-3.4%,-1.6%,-3.8%,?
COc1ccc(-c2csc(Nc3cccc(C)n3)n2)cc1C,3.38µM*,2.24µM*,?,nt,1.58µM*,?
O=C(Nc1ccccc1C(=O)Nc1ccccc1C(=O)O)c1ccccc1,15.1µM*,-5.5%,-18.1%,nt,2.7%,0.9%
O=C(N/N=C/c1c(F)c(F)c(F)c(F)c1F)c1cc(-c2ccccc2)nc2ccccc12,-2.8%,0.9%,-2.6%,nt,12.3%,-5.7%
CCOC(=O)Cc1cc(=O)[nH]c(Nc2nc3ccccc3o2)n1,?,4.4%,-0.1%,13.3%,10.2%,?
O=C(Nc1nnc(-c2ccccc2Cl)o1)c1nc2ccccc2s1,-4.5%,-0.5%,?,10.2%,-1.9%,?
CCOC(=O)c1c(NC(=O)N/N=C/c2ccc(O)c(OC)c2)sc(C(C)=O)c1C,?,-25.6%,-5.6%,nt,-40.4%,4.61µM*
O=C(O)CCCc1ccc2ccccc2c1,nt,nt,nt,-3.1%[9.22 µM],nt,nt
CCC(=O)N1CCc2cc(Br)cc(S(=O)(=O)N3CCN(c4cccc(Cl)c4)CC3)c21,1.2%,nt,nt,-2.8%,nt,nt
COc1ccc(NC(=O)Cc2ccc(C)c(C)c2)cc1S(=O)(=O)N1CCCCC1,nt,nt,-4.6%,nt,nt,25.9µM*
O=C(N/N=C/c1cc([N+](=O)[O-])ccc1O)Nc1ccccc1,?,-4.0%,-8.0%,6.4%,-0.6%,?
SMILES,FLuc counter,NPC1 prom act,ELG1 genotox,SMN2 splice enh,Rab9 promoter act,ELG1 repair inh
CC(=O)c1c(C)[nH]c(C(=O)COC(=O)CCCOc2ccccc2)c1C,4.0%,18.9%,-0.7%,-9.9%,-1.5%,-0.8%
COC(=O)COc1ccc2c(c1)O/C(=C\c1cccc([N+](=O)[O-])c1)C2=O,-7.5%,-2.9%,1.7%,nt,7.1%,4.3%
CCc1ccccc1NC(=O)Cn1nnc(-c2nc(-c3ccncc3)no2)c1N,-0.7%,nt,nt,nt,nt,nt
CN(C)C(=O)COc1ccc2cc(-c3ccccc3)c(=O)oc2c1,?,3.98µM*,?,17.8µM*,2µM*,?
CC(=O)c1c(C)[nH]c(C(=O)OCC(=O)Nc2cccc(S(=O)(=O)N3CCCC3)c2)c1C,-20.2%,-8.7%,0.7%,-66.2%,-16.6%,?
COc1ccc(C(=O)CN2CCN(c3cc(C)nc4ccccc34)CC2)cc1,0.7%,-3.8%,-7.6%,nt,-20.2%,8.2µM*
N#Cc1c(N2CCN(C(=O)c3ccco3)CC2)nc(-c2ccccc2)c2c1CCCC2,1.2%,0.0%,-12.4%,-44.1%,7.2%,25.9µM*
COc1cccc(/C=N/Nc2ncnc(Cl)c2N)c1O,9.53µM*,-15.2%,13µM*,nt,-24.4%,19.2%
Clc1cc(Br)ccc1OCCN1CCOCC1,-13.4%,-2.8%,0.6%,-1.4%,-3.9%,20.4%
O=C(NCC1CCCO1)C(=O)N/N=C\c1ccc2c(c1)OCO2 (stereo unspecified),?,-2.6%,?,nt,-0.5%,-2.3%
O=C(COC(=O)c1cccs1)NC1CCCC1,?,-3.3%,6.7%,nt,-4.0%,-1.8%
O=C(COc1ccc2ccccc2c1)Nc1cccc(C(=O)Nc2ccccc2C(=O)O)c1,23.9µM*,-1.1%,0.8%,-8.1%[1.84 µM],-3.4%,?
CCc1c(C)sc2nc3c(C(=O)N4CCOCC4)cc(C(=O)c4cc(F)ccc4O)cn3c(=O)c12,-9.3%,-6.2%,-12.2%,-49.7%,-1.0%,?
CCCCNC(=O)N(C)c1nc2ccccc2s1,13.5µM*,?,?,nt,1.78µM*,?
O=C(CSC(=S)N1CCCC1)c1ccccc1,1.07µM*,0.631µM*,0.58µM*,nt,0.398µM*,?
